About 83,000 compounds went through this panel and 20% of them were active in at least one assay; those are over-represented in the sample as a whole.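 Assay: single dose, 48 h. Readout: percent growth (0 = no net growth; negative = cell death). Active: <10.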 Unmarked numbers belong to inactive results.
Each molecule was assayed on KM12 colon (assay: NCI-60 one-dose screen, 48 h (100 = growth as untreated, 0 = no growth, -100 = all killed)). Settings: 10 µM unless noted.

Question: OCC1OC(n2ccc3c2ncn2ncnc32)C(O)C1O (configuration not stated) was tested. Which growth did it give?
Answer: 27.6%

Question: How did the growth turn out when Nc1cc(N)ncn1 was run?
Answer: 101%

Question: CCC(/C=C\C(C)=O)CC was tested. Which growth did it give?
Answer: 105%

Question: For Cc1[nH]c(=S)[nH]c(=O)c1C, which growth is on record?
Answer: 108%

Question: With CC(C)Sc1ncnc2nc[nH]c12 as the molecule, how does the growth read?
Answer: 128%

Question: Which growth does the source give for CC(C)N(CCCC#N)C(C)C here?
Answer: 105%

Question: C=C1C(=O)C2CCN1CC2 was tested. Which growth did it give?
Answer: 102%

Question: CCC12OC(COc3ccccc3)CN1CCN2c1ccccc1 (configuration not stated) was tested. Which growth did it give?
Answer: 98.9% [100 µM]

Question: For CCCCOC(=O)c1ccccc1O, which growth is on record?
Answer: 106%

Question: How did the growth turn out when CC1CC(C)S(=O)(=O)C1 (configuration not stated) was run?
Answer: 102%

Question: How did the growth turn out when C=CC1=NC(C)(C)CC(C)O1 (configuration not stated) was run?
Answer: 109%

Question: CN(C)c1ncnc2c1cnn2C was tested. Which growth did it give?
Answer: 104%

Question: COc1cc(OC)c(NC(=O)C(Sc2nc(C)cc(C)c2C#N)c2ccccc2)cc1Cl (configuration not stated) was tested. Which growth did it give?
Answer: 96.4%

Question: Which growth does the source give for CC(=O)NCNC(C)=O here?
Answer: 117%

Question: CCCCNC(=O)c1ccc(OCC)cc1 was tested. Which growth did it give?
Answer: 106%

Question: How did the growth turn out when Nc1ccc(F)c(Cl)c1F was run?
Answer: 108%

Question: How did the growth turn out when C=C(OC(C)=O)c1ccccc1 was run?
Answer: 102%

Question: Which growth does the source give for C/C=C/C1OCC(CC)C(CCC)O1 (configuration not stated) here?
Answer: 102%

Question: Which growth does the source give for COc1ccc(C2CC(c3ccccc3)=Nc3ccccc3S2)cc1 (configuration not stated) here?
Answer: 87.4%

Question: Clc1cccc(Cl)c1C1CSc2ccccc2N=C1c1ccccc1 (configuration not stated) was tested. Which growth did it give?
Answer: 44.1%

Question: For COC1CC(OC(=O)c2ccc([N+](=O)[O-])cc2)C(COC(=O)c2ccc([N+](=O)[O-])cc2)O1 (configuration not stated), which growth is on record?
Answer: 109%

Question: With CC(=O)NC(CCC(=O)c1ccccc1)C(=O)O (configuration not stated) as the molecule, how does the growth read?
Answer: 103%

Question: How did the growth turn out when ClCc1cccc2c(CCl)cccc12 was run?
Answer: 13.7%

Question: With CCCCCCCCCCCCCCCCCC(=O)NCCNC(=O)CCCCCCCCCCCCCCCCC as the molecule, how does the growth read?
Answer: 96.4%

Question: With O=C(CCCl)OCCOc1ccccc1 as the molecule, how does the growth read?
Answer: 102%

Question: With O=C(O)CC1=CCCCC1 as the molecule, how does the growth read?
Answer: 98%

Question: How did the growth turn out when c1cc(CNCCNCc2ccncc2)ccn1 was run?
Answer: 108%

Question: Which growth does the source give for O=C1CSc2ccccc2N1 here?
Answer: 109%

Question: For CC(C)OCC(CCl)OC(=O)Nc1ccccc1 (configuration not stated), which growth is on record?
Answer: 96.6%

Question: For COCC(N)=O, which growth is on record?
Answer: 98.9%

Question: Nc1cc(F)ccc1[N+](=O)[O-] was tested. Which growth did it give?
Answer: 104%

Question: CC(C)=CCC[C@@H](C)[C@H]1CC[C@@]2(C)C3=C(CC[C@]12C)[C@@]1(C)CC[C@H](O)C(C)(C)[C@@H]1CC3 was tested. Which growth did it give?
Answer: 109%

Question: With BrCc1cccc(C[P+](c2ccccc2)(c2ccccc2)c2ccccc2)c1 as the molecule, how does the growth read?
Answer: 30.2%

Question: With COc1ccc(/C=N/NC(=O)COCC(=O)N/N=C/c2ccc(OC)cc2)cc1 as the molecule, how does the growth read?
Answer: 107%

Question: How did the growth turn out when CCOC(=O)CSCCC#N was run?
Answer: 105%

Question: Which growth does the source give for Cc1cccc2ccccc12 here?
Answer: 106%

Question: Which growth does the source give for CCC(=O)C1C(=O)c2ccccc2C1=O here?
Answer: 105%

Source: PubChem BioAssay (NCI)
